# Tg IFNy HTS: T. gondii growth inhibition with IFN-gamma, primary screen, cell-based | Toxoplasma gondii growth in IFN-gamma-treated host cells; hits give low values | activity change, negative = inhibition, % (test concentration not listed) | 3.8% of 69,000 active | AID 1259416, 2018; in the data active = activity change below about -70%, passing the limit was not always enough;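 also: host cells are HeLa cells infected with Toxoplasma gondii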
# * marks the source's active call; other numbers are inactive results; ! = a repeat was not active. Many of the other results were omitted from the sample, so hits are more common in it than they were.
SMILES,Tg IFNy HTS
C[C@H]1C[C@H]2CN(C(=O)c3ccc4c(c3)OCO4)C[C@H]2O1,24
Cc1cccc(-c2cn(CCCn3nnc4ccccc43)nn2)n1,6
Clc1cccc(Cl)c1/C=C/c1ccn[nH]1,-89*
OC(c1ccccc1)(c1ccccc1)C1CCN(C(=S)Nc2ccc(Cl)cc2)CC1,1
Cc1cc(C)cc(NS(=O)(=O)c2cc3c4c(c2)CCN4C(=O)CC3)c1,-79*
CN(Cc1ccncn1)C(=O)c1cnn(Cc2ccccc2)c1,1
Cc1cc2cc3c(cc2n2c(=O)n(Cc4ccccn4)nc12)OCO3,-45
COC(=O)[C@@H]1CN(C(=O)C2CCN(S(C)(=O)=O)CC2)C[C@H]1c1ccc(OC)cc1,2
COc1cccc(-n2c(=O)c(C(=O)NC3CCCCC3)c(O)c3cccnc32)c1,-63
N#Cc1c(-c2ccccc2)cc(-c2ccc(Cl)cc2)nc1N,10
CC1(C)CC(=O)c2c(C(F)(F)F)nn(-c3ccc(C(N)=O)c(NC4CCC(OC(=O)CN)CC4)c3)c2C1 (configuration not stated),-76*
CC1CCN(C(=O)c2csc(-c3ccc(N4CCCC4)nc3)n2)CC1,-47
Cc1oc(-c2ccccc2)nc1Cc1noc(-c2cccnc2)n1,-87*
Cc1c(-c2ccc(O)cc2)n(Cc2ccc(OCCN3CCCCCC3)cc2)c2ccc(O)cc12,-76*
Cc1cnn(Cc2nc(-c3ccc(NC(=O)c4ccc(F)cc4F)cc3)oc2C)c1,-4
Cc1ccc(C(=O)NC2CCC(n3cnnc3)CC2)cc1N1CCNC1=O (configuration not stated),0
Cc1ccc(C2=NC3(CCN(Cc4ccccc4F)CC3)NC2=O)cc1C,-3
Cc1cnn(Cc2nc(-c3ccc(NC(=O)COc4ccccc4)cc3)oc2C)c1,-38
CCc1noc(CN(CC)C(=O)c2cc(Cl)c[nH]c2=O)n1,5
Oc1cc(-c2csc3ccccc23)cc2c1OCCN(CCn1cncn1)C2,-32
Cc1cc(C)n(Cc2nc(-c3ccc(NC(=O)Cc4cccc(F)c4)cc3)oc2C)n1,-38
O=C(c1ccc(/C=C/c2n[nH]c3ccccc23)cc1)N1CCNCC1,-67
CCOC(=O)c1nc(NCc2ccc(Cl)cc2)c2ccccc2n1,-27
CCOc1nc2c(c(C)nn2-c2cccc(C)c2)c(C)c1CCC(=O)NCCc1c[nH]c2ccccc12,-79*
O=C(c1ccc2c(c1)OCO2)N1CCc2c([nH]c3ccccc23)C1c1ccc(F)cc1 (configuration not stated),-109*
SMILES,Tg IFNy HTS
Cc1nn(C)c(C)c1CCC(=O)NCC1(c2ccc(F)cc2)CCOC1 (configuration not stated),2
COc1cccc(CNC(=O)c2nc(Nc3ccccc3)c3ccccc3n2)c1,-54
Cn1ccc2c(-c3ccccc3C(N)=O)ccnc21,8
COCCN(Cc1cnn(C)c1)C(=O)C1CC2(CCNCC2)CN1 (configuration not stated),122
Cc1ccc(C)n1CCN1CCN(C(=O)c2cccc(C(F)(F)F)c2)CC1,-50
COc1ccc(-n2c(=O)c(C(=O)NC3CCCC3)c(O)c3cccnc32)cc1,29
COc1ccccc1-c1noc(C)c1C(=O)Nc1ccc(Cn2cncn2)cc1,-11
Cc1cc(Cl)ccc1NC(=O)Cn1ncc2c(N3CCCCCC3)ncnc21,168
C#CC1(OCC(O)CN2CCN(c3cccc(C(F)(F)F)c3)CC2)CCCCC1 (configuration not stated),-80*
COCCn1cnc(-c2nc(C(=O)NCCc3cccnc3)c3ccccn23)c1,129
O=C(Nc1ccccc1-c1ccccc1)c1ccc2c(c1)[nH]c(=O)n2C1CCCC1,-92*
O=c1n(CC2COCCO2)nc(C2CCNCC2)n1Cc1ccccc1 (configuration not stated),-3
Cn1nc2c(c1C(=O)Nc1ccc(N3CCCCC3)c(F)c1)CCCC2,-95*
CCc1ccc2c(c1)cc(S(=O)(=O)c1ccccc1)c(=O)n2CC(=O)NCc1ccc(F)cc1,-46
Cc1ccc2[nH]c3c(=O)n(CC(=O)N4CCN(c5ncccn5)CC4)cnc3c2c1,10
Cn1c(CCC(=O)Nc2cccc(C(=O)N3CCOCC3)c2)nc2ccccc21,-17
O=C1CSC(=O)N1c1ccc(C(F)(F)F)cc1,-18
C[C@H](CO)N1C[C@H](C)[C@H](CN(C)CC2CCCCC2)OCc2cnnn2CCCC1=O,181
CCn1ncnc1CN1CC[C@@H](c2ccc3ccccc3c2)[C@H](O)C1,3
CC[C@@H](C(=O)C(C)[C@@H](O)[C@H](C)CCc1ccc(C)c(O)c1C(=O)O)C1OC(CC)(C2CC[C@](O)(CC)[C@H](C)O2)C[C@@H]1C (some centres not stated),-74*
COC(=O)c1ccccc1NC(=O)COc1nc(C)nc2ccccc12,6
Cc1cnn(Cc2nc(-c3ccc(NC(=O)c4ccccc4Cl)cc3)oc2C)c1,-84*
CCc1cc(CN2CCC=C(CNC(C)=O)C2)on1,-4
Cc1cc(C)cc(C(=O)Nc2ccc(-c3nc(Cn4cccn4)c(C)o3)cc2)c1,14
Cc1ccc(C2=NC3(CCN(CC(=O)NCc4ccc(F)cc4)CC3)NC2=O)cc1C,-36
SMILES,Tg IFNy HTS
CCc1cccc(NS(=O)(=O)c2cc3c4c(c2)CCN4C(=O)CC3)c1,-81*
CCOc1ccc2[nH]c(=O)c(CNCCO)cc2c1,-101*
Cc1cc(Nc2ccc(NC(=O)c3ccc(Nc4ccnc5ccccc45)cc3)cc2)nc(N)n1,-78*
CCN(CC)CCCNC(=O)C1=C(C)C(=O)OC12CCN(S(=O)(=O)CC)CC2,6
OC(CN1CCNCC1)Cn1ccc2ccccc21 (configuration not stated),23
CN1CCN(C2CCN(C(=O)Nc3cc(Oc4ccc(NC(=O)C5(C(=O)Nc6ccc(F)cc6)CC5)c(F)c4)ccn3)CC2)CC1,-69
CN(C)C(=O)c1ccc2ncnc(N3CCCCC3)c2c1,-19
COc1ccc2[nH]cc(CCN3CC(C(=O)NC4CCCC4)CC3=O)c2c1 (configuration not stated),174
Cc1cc(C(=O)c2ccc(C(C)(C)C)cc2)c(N)s1,19
CC(C(=O)N1CCC(C(O)(c2ccccc2)c2ccccc2)CC1)n1ccnc1 (configuration not stated),-11
COc1ccc(CNC(=O)c2nc3c(s2)CCN(C(C)=O)CC3)cc1,-11
CCN1CCN(CC2(O)CCCN(CCCc3ccccc3)C2=O)CC1 (configuration not stated),0
COC(=O)c1c(NCc2ccccc2OC)c2cccc(Cl)c2[nH]c1=O,-4
Cc1ccc(C)c(-c2[nH]ncc2CN(C)Cc2cnn(C)c2C)c1,-1
O=C(O)c1ccccc1Nc1ccccc1,-13
Cc1ccc2[nH]c(=O)c(-c3nc(-c4cccs4)no3)c(O)c2c1,58
CCCNC(=O)Cn1ncc2c(N3CCN(c4ccccn4)CC3)ncnc21,45
CSc1nc(-c2cccs2)cc(C(F)(F)F)c1C#N,89
CCNC(=O)Cc1ccc(-c2ccc3c(c2)OCCO3)cc1,-74*
Cc1ccccc1C1CCCN1C(=O)Cn1nc(C(F)(F)F)cc1C (configuration not stated),165
Cc1cnn(Cc2nc(-c3ccc(NC(=O)c4ccc(C(F)(F)F)cc4)cc3)oc2C)c1,-63
CC(C)C(=O)NCCc1csc(-c2cccc(F)c2)n1,82
Fc1ccc(C2Nc3ccc4ccccc4c3C3=C2CCCC3)cc1 (configuration not stated),-105*
CCOc1ccc2nc(N3CCCN(Cc4cc(OC)c5c(c4)OCO5)CC3)nc(C)c2c1,-17
COCC(=O)N1C[C@H]2COC[C@@]2(COc2cccnc2)C1,-3
CCN1C(=O)CCc2cc(NS(=O)(=O)c3ccc(C4CCCCC4)cc3)ccc21,-95*
COc1cccc(C(NC(=O)C23CC4CC(CC(O)(C4)C2)C3)c2ccccc2)c1 (configuration not stated),-14

# Assay outcomes from PubChem.
